Several values for one entry are separate records, joined by “and”; a condition that tells them apart may be missing. Equal values may be shown once. Results filed as inconclusive are left out. Some compounds were tested as several samples or in several runs, with calls that do not always agree. Activity calls are given as the source filed them. Unless noted, the call rests on the fitted dose curve.
What was measured:
[1] = qHTS assay to identify small molecule antagonists of the sonic hedgehog signaling (Shh) pathway (AID 1259369); further: nearly all actives have a fitted effect of over 45% in size; further: potency means the concentration at half of the fitted maximal effect
How it was run: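 Gli1 transcriptional reporter (firefly Luc) in NIH/3T3 background, conditioned-medium activated. 24hr exposure, luminescence endpoint.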

[2] = biological target: Estrogen receptor beta (Homo sapiens) (UniProt Q92731); experiment: qHTS assay to identify small molecule agonists of the estrogen receptor beta (ER-beta) signaling pathway (AID 1259377; active means well fitted activation curve with a large enough effect in the signal ratio in the repeat runs, not every such curve was filed as active; the % refers to the signal ratio)
Chain of Estrogen receptor beta (Homo sapiens) (Q92731 whole entry, looked up): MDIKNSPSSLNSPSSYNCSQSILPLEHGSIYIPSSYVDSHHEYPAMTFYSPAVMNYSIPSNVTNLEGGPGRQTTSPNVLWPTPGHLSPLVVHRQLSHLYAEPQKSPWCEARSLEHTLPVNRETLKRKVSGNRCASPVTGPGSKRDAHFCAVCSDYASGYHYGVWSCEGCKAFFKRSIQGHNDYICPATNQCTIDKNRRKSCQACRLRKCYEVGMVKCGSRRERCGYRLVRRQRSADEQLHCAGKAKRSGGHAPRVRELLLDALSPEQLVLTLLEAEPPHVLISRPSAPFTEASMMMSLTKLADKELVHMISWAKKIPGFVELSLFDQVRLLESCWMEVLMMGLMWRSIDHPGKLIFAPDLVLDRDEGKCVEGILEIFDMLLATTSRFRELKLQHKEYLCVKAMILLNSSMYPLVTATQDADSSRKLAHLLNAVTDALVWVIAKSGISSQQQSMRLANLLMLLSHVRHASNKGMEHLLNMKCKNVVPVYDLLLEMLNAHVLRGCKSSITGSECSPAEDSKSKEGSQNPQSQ
How it was run: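 HEK293T ER-beta-UAS-bla; 2% charcoal-stripped FBS; cells pre-incubated 6 hr, compound 16 hr, 37C/5% CO2; LiveBLAzer B/G FRET substrate 2 h RT; fluorescence intensity read.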

[3] = biological target: Estrogen receptor beta (Homo sapiens) (UniProt Q92731); experiment: qHTS assay to identify small molecule antagonists of the estrogen receptor beta (ER-beta) signaling pathway (AID 1259378; active means well fitted inhibition curve with a large enough effect in the signal ratio in the repeat runs, not every such curve was filed as active; the % refers to the signal ratio)
How it was run: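 ER-beta-UAS-bla HEK293T cells in 2% charcoal-stripped FBS medium treated with compound plus 1nM final 17-beta-estradiol for 16 hr at 37C. Beta-lactamase reporter read by FRET substrate fluorescence after 2 hours at room temperature.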

[4] = qHTS assay to identify small molecule agonists of the androgen receptor (AR) signaling pathway in the presence of an antagonist - cell viability counter screen (AID 1259379; active means well fitted curve in the direction sought with a large enough effect in the repeat runs; an effect the other way counts as inactive or inconclusive; further: nearly all actives have a fitted effect of over 25% in size; further: potency means the concentration at half of the fitted maximal effect;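 on activity change, negative = cytotoxicity: MDA-kb2 human breast cancer cells carrying an MMTV luciferase reporter; series mostly up to about 92 µM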)
How it was run: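 Counter screen for cell viability run in parallel with the AR agonist-mode luciferase assay. MDA-kb2 cells were co-treated with nilutamide (3.0uM final) and compounds, then incubated 16 hr at 37C, and CellTiter-Fluor fluorescence was measured.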

[5] = qHTS assay to identify small molecule agonists of the estrogen receptor beta (ER-beta) signaling pathway - cell viability counter screen (AID 1259380; active means well fitted curve in the direction sought with a large enough effect in the repeat runs; an effect the other way counts as inactive or inconclusive; further: nearly all actives have a fitted effect of over 30% in size; further: potency means the concentration at half of the fitted maximal effect)
How it was run: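 In this qHTS counter screen, HEK293T cells carrying an ER-beta/UAS beta-lactamase reporter, grown in 2% charcoal-stripped FBS, received compound for 16 hr; ATP-based CellTiter-Glo luminescence was then read after 30 min at room temperature.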

[6] = biological target: Androgen receptor (Homo sapiens) (UniProt P10275); experiment: qHTS assay to identify small molecule agonists of the androgen receptor (AR) signaling pathway in the presence of an antagonist (AID 1259381); further: nearly all actives have a fitted effect of over 15% in size; further: potency means the concentration at half of the fitted maximal effect
Chain of Androgen receptor (Homo sapiens) (P10275 whole entry, looked up): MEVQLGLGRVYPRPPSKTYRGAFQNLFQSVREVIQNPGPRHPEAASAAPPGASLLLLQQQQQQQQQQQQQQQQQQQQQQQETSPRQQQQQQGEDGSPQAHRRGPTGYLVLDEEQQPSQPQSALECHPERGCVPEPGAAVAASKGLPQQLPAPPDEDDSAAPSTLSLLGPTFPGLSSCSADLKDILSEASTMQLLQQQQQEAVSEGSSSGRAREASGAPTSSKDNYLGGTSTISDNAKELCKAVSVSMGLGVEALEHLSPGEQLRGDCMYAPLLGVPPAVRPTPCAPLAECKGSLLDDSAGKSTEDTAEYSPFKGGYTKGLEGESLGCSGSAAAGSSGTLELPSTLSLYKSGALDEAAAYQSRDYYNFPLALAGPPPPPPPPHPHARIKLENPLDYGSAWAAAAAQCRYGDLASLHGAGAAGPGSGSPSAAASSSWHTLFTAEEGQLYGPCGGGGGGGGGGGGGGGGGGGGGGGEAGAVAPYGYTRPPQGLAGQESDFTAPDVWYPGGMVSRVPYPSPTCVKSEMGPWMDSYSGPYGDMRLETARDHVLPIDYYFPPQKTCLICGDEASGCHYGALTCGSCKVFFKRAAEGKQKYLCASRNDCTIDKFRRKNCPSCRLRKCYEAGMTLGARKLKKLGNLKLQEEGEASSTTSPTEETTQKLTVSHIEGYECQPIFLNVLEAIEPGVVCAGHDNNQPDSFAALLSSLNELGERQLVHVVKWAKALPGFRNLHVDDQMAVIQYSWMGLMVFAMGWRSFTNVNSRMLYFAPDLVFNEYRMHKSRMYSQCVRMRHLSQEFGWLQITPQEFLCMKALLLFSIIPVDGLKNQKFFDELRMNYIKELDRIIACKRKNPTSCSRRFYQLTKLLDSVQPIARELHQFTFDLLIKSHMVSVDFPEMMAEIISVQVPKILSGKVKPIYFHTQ
How it was run: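 AR antagonist background: nilutamide 3.0uM final. Cell line: MDA-kb2, MMTV-driven luciferase, responsive to both AR and GR. Exposure 16hr, 37C, no CO2; ONE-Glo luminescence.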

[7] = biological target: Estrogen receptor (Homo sapiens) (UniProt P03372); experiment: qHTS assay to identify small molecule agonists of the estrogen receptor alpha (ER-alpha) signaling pathway in the presence of an antagonist (AID 1259383); further: top concentration of the series differs between compounds; nearly all actives have a fitted effect of over 15% in size
Chain of Estrogen receptor (Homo sapiens) (P03372 whole entry, looked up): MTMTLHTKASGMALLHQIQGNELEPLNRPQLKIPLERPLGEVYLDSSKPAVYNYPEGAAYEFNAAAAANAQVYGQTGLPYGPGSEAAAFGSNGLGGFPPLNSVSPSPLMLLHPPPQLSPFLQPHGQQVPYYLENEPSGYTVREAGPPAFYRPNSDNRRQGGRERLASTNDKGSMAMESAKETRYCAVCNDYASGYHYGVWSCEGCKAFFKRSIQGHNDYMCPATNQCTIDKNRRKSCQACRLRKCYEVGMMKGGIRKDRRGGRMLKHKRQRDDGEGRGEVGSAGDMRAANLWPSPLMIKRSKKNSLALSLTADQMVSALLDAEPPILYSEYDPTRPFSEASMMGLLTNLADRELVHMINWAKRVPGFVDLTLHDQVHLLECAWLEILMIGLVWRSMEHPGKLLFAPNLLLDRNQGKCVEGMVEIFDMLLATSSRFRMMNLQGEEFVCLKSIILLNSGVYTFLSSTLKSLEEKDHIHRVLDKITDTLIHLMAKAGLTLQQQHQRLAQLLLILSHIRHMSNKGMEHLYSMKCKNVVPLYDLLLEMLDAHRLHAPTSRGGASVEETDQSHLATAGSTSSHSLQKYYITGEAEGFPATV
How it was run: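 ER-alpha agonism measured under antagonist challenge: 10.0nM ICI-182,780 (final) plus compound, 15 concentrations, 22hr, VM7Luc4E2 ERE-luciferase cells. Read by luminescence.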

[8] = qHTS assay to identify small molecule agonists or antagonists of the thyroid stimulating hormone receptor (TSHR) signaling pathway - wild type cell line counter screen (AID 1259384)
How it was run: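 Wild-type Hek293 cells, 800/well, 18 h at 37C, then compound with Ro20-1724 for 30 min RT. cAMP by HTRF (cAMP-d2/anti-cAMP cryptate), 1 h RT, fluorescence read. 15 concentrations, triplicates.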

[9] = biological target: Thyrotropin receptor (Homo sapiens) (UniProt P16473); experiment: qHTS assay to identify small molecule antagonists of the thyroid stimulating hormone receptor (TSHR) signaling pathway (AID 1259385); further: nearly all actives have a fitted effect of over 20% in size
Chain of Thyrotropin receptor (Homo sapiens) (P16473 whole entry, looked up): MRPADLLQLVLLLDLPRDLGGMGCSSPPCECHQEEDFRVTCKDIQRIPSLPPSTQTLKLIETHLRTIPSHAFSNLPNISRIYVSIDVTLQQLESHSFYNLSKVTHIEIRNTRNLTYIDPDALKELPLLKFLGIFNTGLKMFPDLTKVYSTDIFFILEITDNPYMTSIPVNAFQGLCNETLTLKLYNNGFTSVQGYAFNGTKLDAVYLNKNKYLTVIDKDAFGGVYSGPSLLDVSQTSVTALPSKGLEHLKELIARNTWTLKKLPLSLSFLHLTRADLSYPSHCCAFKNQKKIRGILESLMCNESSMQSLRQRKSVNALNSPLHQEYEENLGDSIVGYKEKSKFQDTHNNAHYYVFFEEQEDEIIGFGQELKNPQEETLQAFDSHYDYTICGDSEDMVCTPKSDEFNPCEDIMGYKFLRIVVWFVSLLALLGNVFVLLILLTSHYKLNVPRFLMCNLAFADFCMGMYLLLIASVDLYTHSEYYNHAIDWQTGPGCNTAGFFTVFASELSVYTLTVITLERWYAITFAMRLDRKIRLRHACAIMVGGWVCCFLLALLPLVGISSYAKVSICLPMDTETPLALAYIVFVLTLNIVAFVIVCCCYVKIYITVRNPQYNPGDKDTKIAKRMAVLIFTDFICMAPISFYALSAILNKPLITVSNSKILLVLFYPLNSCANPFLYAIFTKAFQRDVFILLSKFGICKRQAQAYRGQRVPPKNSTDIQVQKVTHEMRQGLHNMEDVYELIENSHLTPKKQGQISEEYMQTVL
How it was run: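 TSHR-HEK293 cells (800/well) plated 18 h, then compounds with Ro20-1724 and TSH at 1.5 ng/mL final, 30 min at room temperature. cAMP quantified by HTRF (cAMP-d2/anti-cAMP-cryptate, 1 h); 15 concentrations in triplicate.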

[10] = qHTS assay to identify small molecule antagonists of the estrogen receptor beta (ER-beta) signaling pathway - cell viability counter screen (AID 1259382; active means well fitted curve in the direction sought with a large enough effect in the repeat runs; an effect the other way counts as inactive or inconclusive; further: nearly all actives have a fitted effect of over 55% in size; further: potency means the concentration at half of the fitted maximal effect; on activity change, negative = cytotoxicity: series mostly up to about 92 µM)
How it was run: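 HEK293T ER-beta-UAS-bla, 2% charcoal-stripped FBS; compounds + 1nM E2 16 hr 37C; CellTiter-Glo luminescence, 30 min RT.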
On the % scale 0 is the no-effect control and ±100 the full control effect.

Nc1nc(=S)c2[nH]cnc2[nH]1
active: Potency [1] 842 nM and 545 nM and 596 nM | Potency [5] 3.06 µM and 2.98 µM
inactive: outcome [2] | Potency [3] | Potency [4] | Potency [6] | Potency [7] | Potency [8] | Potency [9]

CCCCCCCCCCCCCCCCCl
inactive: activity change, negative = inhibition [1] 30% [at 19 µM] | activation [2] 1.06% [at 19 µM] | activity, negative = inhibition [3] 9.46% [at 19 µM] | activity change, negative = cytotoxicity [5] 3.21% [at 19 µM] | activity change, negative = cytotoxicity [10] 3.31% [at 19 µM] | activation [7] -0.0791% [at 19 µM] | cAMP activity change [8] 0.656% [at 18.9 µM, stronger effect = higher value] | activity change, negative = inhibition [9] -1.34% [at 19 µM]

COC(=O)c1cccc(C(=O)OC)c1
inactive: Potency [1] | outcome [2] | Potency [3] | Potency [4] | Potency [5] | Potency [6] | Potency [10] | Potency [7]

O=c1n(CC2CO2)c(=O)n(CC2CO2)c(=O)n1CC1CO1 (stereo not drawn)
active: Potency [1] 963 nM and 3.06 µM
inactive: outcome [2] | Potency [3] | Potency [5] | Potency [10] | Potency [7] | Potency [8] | Potency [9]

Nc1ccc(O)cc1
inactive: outcome [2] | Potency [3] | Potency [5] | Potency [7] | Potency [8] | Potency [9]
63.5 µM (active) and inactive: Potency [10]
56.6 µM (active) and inactive: Potency [4]
7.99 µM (active) and inactive: Potency [1]
5.04 µM (active) and inactive: Potency [6]

CC(=O)OCCOCCOCCOC(C)=O
inactive: Potency [1] | outcome [2] | Potency [3] | Potency [4] | Potency [5] | Potency [10] | Potency [7] | Potency [9]

CC(C)(O)CCC(C)(C)O
inactive: Potency [1] | outcome [2] | Potency [3] | Potency [4] | Potency [5] | Potency [6] | Potency [10] | Potency [7] | Potency [8] | Potency [9]

NC(=Nc1ccccc1)Nc1ccccc1
active: Potency [1] 2.43 µM
inactive: outcome [2] | Potency [3] | Potency [4] | Potency [5] | Potency [10] | Potency [7] | Potency [8] | Potency [9]

Cc1scc2c1N(C(=O)CN1CCN(C)CC1)c1ccccc1NC2=O
inactive: Potency [1] | outcome [2] | Potency [3] | Potency [5] | Potency [10] | Potency [7] | Potency [8] | Potency [9]

Cc1cccc(O)c1C
inactive: Potency [1] | outcome [2] | Potency [3] | Potency [4] | Potency [5] | Potency [10] | Potency [7] | Potency [8] | Potency [9]

COC(=O)/C=C/c1ccccc1
inactive: outcome [2] | Potency [3] | Potency [5] | Potency [10] | Potency [7] | Potency [8] | Potency [9]
inactive and 21.7 µM (active): Potency [1]

O=C(O)CCc1ccccc1
inactive: Potency [1] | outcome [2] | Potency [3] | Potency [4] | Potency [5] | Potency [10] | Potency [8] | Potency [9]

O=Cc1ccc(Cl)cc1
inactive: Potency [1] | outcome [2] | Potency [3] | Potency [4] | Potency [5] | Potency [6] | Potency [10] | Potency [8] | Potency [9]

CC1COC(=O)O1 (stereo not drawn)
inactive: Potency [1] | outcome [2] | Potency [3] | Potency [4] | Potency [5] | Potency [6] | Potency [10] | Potency [7] | Potency [8] | Potency [9]

CC(=O)OCC1=C(C(=O)O)N2C(=O)[C@@H](NC(=O)Cc3cccs3)[C@H]2SC1
inactive: Potency [1] | outcome [2] | Potency [3] | Potency [4] | Potency [5] | Potency [10] | Potency [8] | Potency [9]

c1ccc2n[nH]nc2c1
inactive: Potency [1] | outcome [2] | Potency [3] | Potency [4] | Potency [5] | Potency [10] | Potency [8] | Potency [9]

Cc1ccnc2c1NC(=O)c1cccnc1N2C1CC1
inactive: Potency [1] | outcome [2] | Potency [3] | Potency [4] | Potency [5] | Potency [10] | Potency [8] | Potency [9]

CCCCN(CCO)CCCC
inactive: Potency [1] | outcome [2] | Potency [3] | Potency [5] | Potency [10] | Potency [7] | Potency [8] | Potency [9]

BrC1CCC(Br)C(Br)CCC(Br)C(Br)CCC1Br (stereo not drawn)
inactive: outcome [2] | Potency [3] | Potency [4] | Potency [6] | Potency [7] | Potency [8]
active: Potency [1] 32.6 µM | Potency [5] 30.5 µM and 46.1 µM | Potency [10] 54.3 µM and 46.1 µM

— PubChem BioAssay (Tox21)
